From PubChem
Compounds with a hit are over-represented: about 5.9% of the library has one in this group of screens.
AHR activator = human AHR activation | P35869 | AHR-responsive luciferase reporter cells, luminescence | activation, % at 5 µM | 320,000 tested, 2.5% active; in the data active means activation above about 47%;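 further: 0% = vehicle wells and 100% = reference agonist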
HSF1 inh = HSF1 inhibition; AID 2098; 300,000 tested, 0.77% active; NIH3T3-HGL HSE-luciferase, MG132-induced, luminescence 8 h; active compounds read low; activity change, negative = inhibition, % at 7.5 µM (by protocol);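 active means more than half of replicate wells show activity change below -50%, luminescence cut by over half; inconclusive means some wells, but at most half, below -50%; inactive means no replicate well below -50%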;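 further: luciferase reports HSF-1 transcriptional activity via heat shock element; 0% = median of DMSO wells and -100% = zero luminescence signal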
FXN GAA850 act = increases GAA850 frataxin promoter reporter activity; HEK293 lucGAA850 FXN promoter luciferase reporter, 24 h; percent of 10 µM SAHA response; activation, % at 6 µM; 360,000 tested, 0.56% active; AID 540364;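 active means activation above the average of all compounds screened plus 3 SD, cutoff fixed separately per campaign, cut at about 7.5% in these data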;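 further: 0% = DMSO wells and 100% = 10 µM SAHA wells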
HSP90 refold inh = inhibitors of HSP90 luciferase refolding in rabbit reticulocyte lysate; inhibition, % at 5.6 µM; luciferase refolding luminescence, 3 h; 290,000 tested, 0.91% active;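 active means inhibition above the screen-wide mean plus 3 SD, computed separately per campaign, cut at about 16% in these data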;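 further: 0% = DMSO wells and 100% = 60 µM geldanamycin wells; inhibitors lower the luminescence because luciferase stays unfolded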
HSF-1 act = increases HSF-1 driven luciferase reporter signal. activation, % at 9 µM. 300,000 tested, 1.7% active. AID 504408. NIH3T3-HGL HSF-1 luciferase reporter, MG132, 8 h; 100% = twice DMSO control signal;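 active means mean replicate activation of at least 50% with a set share of replicates each reaching 50%; inconclusive means only one of those two conditions met; inactive means mean below 50% and too few replicates reaching it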;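 further: 0% = median of the neutral control wells and 100% = twice that signal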
NR0B1 inh = inhibitors of human orphan nuclear receptor DAX1 (NR0B1). P51843. 340,000 tested, 0.99% active. inhibition, % at 6.75 µM. HEK293 Gal4-DAX1 luciferase reporter, luminescence;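 active means inhibition above the mean over all tested compounds plus 3 SD, cut at about 4.2% in these data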;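 further: 0% = DAX1-transfected cells with DMSO and 100% = empty-vector control cells with DMSO; inhibition shows as a rise in luminescence from relieved DAX1 repression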
Target sequence (P51843 207-470 limits assumed): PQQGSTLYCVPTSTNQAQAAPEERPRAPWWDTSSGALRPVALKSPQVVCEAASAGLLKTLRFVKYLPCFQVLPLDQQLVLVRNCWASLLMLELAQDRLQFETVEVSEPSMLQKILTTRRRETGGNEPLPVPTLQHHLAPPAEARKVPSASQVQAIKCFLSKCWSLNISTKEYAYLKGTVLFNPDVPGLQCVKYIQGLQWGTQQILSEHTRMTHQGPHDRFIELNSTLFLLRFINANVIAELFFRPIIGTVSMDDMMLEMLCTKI
* hit, by the source's call; u = inconclusive; x = no result shown.

SMILES	AHR activator	HSF1 inh	FXN GAA850 act	HSP90 refold inh	HSF-1 act	NR0B1 inh
CCC(C)C1NC(=O)C(NC(=O)C(CC(C)C)N(C)C(=O)C2CCCN2C(=O)C(C)O)C(C)OC(=O)C(Cc2ccc(OC)cc2)N(C)C(=O)C2CCCN2C(=O)C(CC(C)C)NC(=O)[C@H](C)C(=O)[C@H](C(C)C)OC(=O)CC1O (some centres not stated)	x	x	-15	x	x	-7
COc1cc(C(=O)N2C[C@H]3C[C@@H](C2)c2cccc(=O)n2C3)cc(OC)c1OC	-1	3	2	-1	11	4.9*
Cn1cccc1/C=C1/C(=O)NC(=O)N(C(C)(C)C)C1=O	1	-4	1	0	-6	4.8*
O=C(c1ccc2c(c1)OCO2)C1CCCN(Cc2c(F)cccc2Cl)C1 (configuration not stated)	48*	9	-1	-1	10	1
COC(=O)C1=C(c2ccc(OCc3ccccc3)c(F)c2)C[C@@H]2CC[C@H]1N2C	x	x	-3	x	x	1
O=c1c([N+](=O)[O-])cn(O)cc1[N+](=O)[O-]	x	x	0	x	x	4.4*
COC(=O)C1=C(c2cccc(C#N)c2)C[C@@H]2CC[C@H]1N2C(=O)NCCNC(C)=O	-4	x	0	x	x	1
CC1CN=C(NCCc2ccccc2)S1 (configuration not stated)	2	-4	0	1	-13	0
CCOC(=O)C1C(OC(=O)c2ccccc2)CC2CCC1N2C (configuration not stated)	x	x	-3	x	x	1
C=C1C(=O)O[C@@H]2C[C@@H](C)[C@@H]3C=CC(=O)[C@@]3(C)[C@@H](O)[C@H]12	-12	-92*	-15	x	-93	-6
CC1=C(C(=O)N2CCC3(CC2)OCCO3)C2(CCC(C)CC2)OC1=O (configuration not stated)	0	-4	-2	-7	8	1
Cc1ccc(N2C(=O)NC(=O)/C(=C\c3ccc([N+](=O)[O-])o3)C2=O)cc1	1	-4	x	4	19	x
CCOP(=O)(C(NC(=O)c1ccccc1Cl)=C(Cl)Cl)c1ccccc1 (configuration not stated)	-3	31	-1	8	90*	1
Cc1[nH]c2ccc(OC(F)(F)F)cc2c1CCNCc1cccc([N+](=O)[O-])c1	7	0	5	5	15	-2
N[C@@H](Cc1c[nH]c2ccccc12)c1nnc(SCc2ccccc2)o1	74*	-1	0	1	5	-1
CN(C)C(=O)Oc1ccnc2cc(Cl)ccc12	3	-2	0	-3	2	5.5*
Oc1c(Cl)c(Cl)c(Cl)c(Cl)c1Cl	79*	-4	-1	x	-4	-1
COC1C(C)OC(OC2CC(C)(O)Cc3cc4c(c(O)c32)C(=O)c2c(O)cc3c(c2C4=O)OC2OC3(C)C(O)C(N(C)C)C2O)C(OC)C1(C)OC (configuration not stated)	x	71*	-8	x	71*	0
OC1/C(=C/c2ccc(F)cc2)N2CCC1CC2 (configuration not stated)	-4	-5	2	-3	2	-2
CCC1(CC)C(=O)NC(=O)N(c2ccccc2)C1=O	x	x	-3	x	x	0
Nc1ncnc2c1ccn2[C@@H]1O[C@H](CO)[C@@H](O)[C@H]1O	0	-79*	-16	x	-80	-5
COC(=O)C1=C(c2ccc(-c3ccccc3)c(F)c2)C[C@@H]2CC[C@H]1N2C(=O)NCCc1ccccc1	-2	x	-6	x	x	-2
CC12CN3CC(C)(CN(C1)C31CCSCC1)C2=O	1	-1	0	-1	-8	1
COc1ccc(C2SCC(=O)Nc3c2c(C)nn3-c2ccccc2)cc1 (configuration not stated)	6	-8	1	5	-11	-1
O=c1[nH]c(=S)n(Cc2ccc(F)cc2)c(O)c1C=NCC1CCCO1 (configuration not stated)	-1	8	2	5	17	6.2*
SMILES	AHR activator	HSF1 inh	FXN GAA850 act	HSP90 refold inh	HSF-1 act	NR0B1 inh
CC1CC(OP(O)(=S)c2ccc(N(C)C)cc2NC(=O)c2cccs2)CC(C)(C)C1 (configuration not stated)	12	4	2	-1	22	2
C=CCn1c(O)c(/C=C2/C=CC=N2)c(=O)[nH]c1=O	4	-2	-2	-6	-6	1
CN1CC(C(=O)c2ccc(F)cc2)C(c2c(F)cccc2Cl)C1 (configuration not stated)	0	38	-3	5	82*	3
NC(=S)c1cn(C2OC(CO)C(O)C2O)c2ncnc(N)c12 (configuration not stated)	-8	-67*	-14	3	-71	-6
O=[N+]([O-])/C=C/c1c(Cl)cccc1Cl	x	u	9.0*	x	u	-2
Cc1ccc(-n2nc(C)c3c2NC(=O)CSC3c2ccc3c(c2)OCO3)cc1 (configuration not stated)	15	-63*	-1	0	-68	-1
CCOc1ccc(N2C(=O)NC(=O)/C(=C\c3cc(OC)c(OC)cc3[N+](=O)[O-])C2=O)cc1	11	-14	1	0	-1	-1
CCN1C(=O)/C(=C/c2ccc(N(CC)CC)cc2OC)C(=O)NC1=S	3	-10	-1	1	-15	-1
COc1cc(/C=C(/C)[N+](=O)[O-])ccc1OCc1ccccc1Cl	18	117	-2	1	128*	2
N#CCCn1cc(C(=O)Nc2ccc([N+](=O)[O-])cc2)c(-c2ccccc2)n1	-1	-71*	0	-4	-78	1
COC(=O)C1=COC(C)C2CN3CCc4c([nH]c5cc(OC)ccc45)C3CC12 (configuration not stated)	x	x	-3	x	x	x
COc1ccc2c3c([nH]c2c1)C(C)=NCC3	50*	-9	1	0	-16	0
Cc1ccc(-c2nc3ccccc3c(=O)n2-n2cccc2)cc1	42	1	2	5	1	1
CC(C)COc1ccc(Cc2c(O)[nH]c(=S)[nH]c2=O)cc1	2	3	4	-2	34	-3
O=P(N1CCCCC1)(N1CCCCC1)C(Cl)(Cl)Cl	2	-2	0	-4	0	0
COc1ccccc1-n1c(/C=C/c2ccccn2)nc2ccccc2c1=O	2	7	0	-1	6	-2
COc1cc(O)cc2c1C(=O)OC(C)CCCC(=O)CCC/C=C\2 (configuration not stated)	18	65	-2	-3	107*	0
C=CCn1c(O)c(C(C)=Nc2cc(OC)ccc2OC)c(=O)[nH]c1=O	15	4	3	-2	11	-1
O=C1CN=C(c2ccc(F)cc2)c2oc3ccccc3c2N1	3	-14	0	-2	4	-2
Cc1cc(C)c(S(=O)(=O)N2Cc3ccccc3-n3nncc3C2)c(C)c1	x	x	0	x	x	-2
